This is a sample that favours compounds with a hit; in the whole collection about 9.2% have one here.
HTT aggregate – reduces HttQ103-GFP aggregates in PC12 cells; PC12 HttQ103-GFP aggregates, Acumen cytometry, 40 h; Potency, µM (series often up to 46.1 µM), for inactives: top-dose activity change, negative = inhibition, most hits filed as inhibitors; hit rate 1.1% among 220,000; active means well fitted curve in the direction sought with a large enough effect; inconclusive means small, poorly fitted or top-dose-only effect, or another doubt; inactive means no such curve, though single readings can be large; an effect the other way counts as inactive or inconclusive; further: on the % scale 0 is the no-effect control and ±100 the full control effect; nearly all actives have a fitted effect of over 60% in size
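Compounds (qHTS titration) were added to PC12 cells expressing an ecdysone-driven HTT exon 1 Q103–GFP fusion after induction with 100 nM tebufenozide. Aggregate formation was measured as GFP objects in cell lysates.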
HPGD inh – HPGD (human) dehydrogenase inhibition; P15428; purified HPGD, NADH fluorescence kinetic, PGE2 substrate; Potency, µM, for the others: at the highest dose activity change, negative = inhibition, usual class: inhibitors; hit rate 4.3% among 150,000; AID 894; further: on the % scale 0 is the no-effect control and ±100 the full control effect
Target sequence (P15428 whole entry, looked up): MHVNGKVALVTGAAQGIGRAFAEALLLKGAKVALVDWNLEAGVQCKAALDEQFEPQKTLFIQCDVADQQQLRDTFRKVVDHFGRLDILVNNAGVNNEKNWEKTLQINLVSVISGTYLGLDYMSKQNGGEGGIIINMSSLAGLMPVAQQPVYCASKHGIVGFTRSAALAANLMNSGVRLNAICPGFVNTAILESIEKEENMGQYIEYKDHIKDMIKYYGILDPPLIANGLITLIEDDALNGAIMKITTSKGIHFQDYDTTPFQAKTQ
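NADH formation kinetics: reaction with 30 uM PGE2 and 1 mM NAD+ (final), 20 nM enzyme, Tris-HCl pH 8 with Tween 20, after 15 min compound preincubation at room temperature. Fluorescence change, last versus first of five reads.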
ALDH1A1 inh – blocks purified human ALDH1A1 activity; hit rate 7.3% among 220,000; Purified ALDH1A1, NADH fluorescence, propionaldehyde substrate; Potency, µM (titrated, usually from 75.3 µM), without a hit: at the highest dose activity, negative = inhibition, most hits filed as inhibitors;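 further: plate controls were no enzyme wells and a reference inhibitor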
JMJD2E inh – inhibitors of human JMJD2E histone demethylase. B2RXH2. JMJD2E catalytic domain, FDH-coupled NADH fluorescence (FDH is formaldehyde dehydrogenase). Potency, µM (highest dose often 57.1 µM), inactives show at the highest dose activity change, negative = inhibition, most hits filed as inhibitors. hit rate 1.6% among 230,000. AID 2147;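 further: 0% = wells with enzyme and -100% = buffer wells without enzyme; nearly all actives have a fitted effect of over 50% in size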
Target sequence (B2RXH2 1-337 limits assumed): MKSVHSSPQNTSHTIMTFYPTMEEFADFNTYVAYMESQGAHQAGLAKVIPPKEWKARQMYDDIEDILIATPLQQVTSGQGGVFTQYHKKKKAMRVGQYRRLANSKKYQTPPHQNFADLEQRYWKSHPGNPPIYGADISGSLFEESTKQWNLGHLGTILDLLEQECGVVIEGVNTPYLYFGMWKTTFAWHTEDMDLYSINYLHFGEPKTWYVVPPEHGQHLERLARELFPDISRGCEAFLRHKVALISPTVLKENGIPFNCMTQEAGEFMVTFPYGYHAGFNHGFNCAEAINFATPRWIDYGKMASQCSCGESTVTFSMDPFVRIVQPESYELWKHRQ
Lamin A splicing – modulators of lamin A splicing | hit rate 0.01% among 200,000 | Potency, µM (doses to about 46.1 µM), inactives show top-dose ratio change, negative = inhibition, actives largely listed as inhibitors | HeLa LMNA splicing GFP/RFP minigene ratio, 48 h | AID 1487; active means well fitted inhibition curve with a large enough effect in the signal ratio, with a control signal flat, not every such curve was filed as active; inconclusive means small, poorly fitted or top-dose-only effect, or effect the other way, or a change in a side signal; the % refers to the signal ratio; further: on the % scale 0 is the no-effect control and ±100 the full control effect
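Read-out is the ratio of GFP to DsRed2 object intensity, acquired by 488 nm laser-scanning cytometry on HeLa lamin A-EGFP minigene reporter cells. Compound incubation 48 hrs at 37 °C in Opti-MEM with 2% FBS; DMSO 0.5% final.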
HTT cytoprotect – protects HTT-Q103 PC12 cells, measured by ATP; AID 1471; Potency, µM (highest dose often 56.4 µM), inactives show cytoprotection (ATP increase), hits mostly activators; hit rate 0.14% among 230,000; PC12 HTT-Q103 induced, cytoprotection, ATP luminescence, 40 h; active means well fitted curve in the direction sought with a large enough effect; inconclusive means small, poorly fitted or top-dose-only effect, or another doubt; inactive means no such curve, though single readings can be large; an effect the other way counts as inactive or inconclusive; further: % of control where 0% means no effect; nearly all actives have a fitted effect of over 45% in size
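PC12 cells with ecdysone-inducible HTT exon 1 Q103-GFP, induced with 100 nM tebufenozide and co-treated with library compounds in a dose series (1536-well, 1500 cells/well). Cytoprotection read as ATP content by ATPlite luminescence.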
* marks the source's active call; other numbers are inactive results; i = inactive; ? = inconclusive; · = no result shown; ! = not active in a repeat; [ ] = another dose, or the depositor's remark. Unless noted, the call rests on the fitted dose curve; in most records, active means well fitted inhibition curve with a large enough effect (not every such curve was filed as active); inconclusive means small, poorly fitted or top-dose-only effect, or another doubt; inactive means no such curve, though single readings can be large or run the other way. Potency means the concentration at half of the fitted maximal effect.

SMILES	HTT aggregate	HPGD inh	ALDH1A1 inh	JMJD2E inh	Lamin A splicing	HTT cytoprotect
COC(=O)CNC(=O)C1(C)C=CC2(CCCCC2)N1C(C)=O (stereo unspecified)	·	-8%	10%	8%	·	-2%
COc1ccccc1-n1cnnc1SCC(=O)NCc1cccs1	27%	-22%	?	1%	4%	25%
C(=C\c1ccccc1)/CN1CCN(c2ncnc3c2oc2ccccc23)CC1	6.3µM*	?	?	?	?	-189%[0.074 µM]
Fc1ccc(-c2nnc3n2CCCCC3)cc1	-6%	·	-3%	-6%	12%[46 µM]	-6%[10 µM]
O=C(CCCCCN1C(=O)c2ccccc2C1=O)NCc1ccco1	11%	11µM*	-5%	-3%	2%	-9%[10 µM]
c1ccc(OCc2nn3c(Cn4nnc5ccccc54)nnc3s2)cc1	10%	8.9µM*	7.9µM*	-30%	22%	-15%
O=C(Nc1cccc(Cl)c1)C1C2CCC3C(CCC21)C3(Cl)Cl (stereo unspecified)	?	-10%	2%	1%	?	-7%[10 µM]
COc1ccc(C2c3ccc(O)cc3Oc3ncn4nc(-c5ccncc5)nc4c32)cc1OC (stereo unspecified)	36%[9.22 µM]	·	3%	3%	·	27%[10 µM]
Cc1cc(CNCc2c(C(=O)N3CCCCCCC3)nc3ccc(Cl)cn23)nn1C	-7%[9.22 µM]	·	16µM*	5%	11%[46 µM]	-19%[10 µM]
COc1ccccc1-c1nc(CNC(=O)Nc2ccccc2)c(C)o1	·	·	·	·	5%[46 µM]	·
CCN(CC)CCNC(=O)c1sc2nc3n(c(=O)c2c1C)CCCCC3	·	·	·	·	-10%[46 µM]	·
N#CC1=C(N)OC2=C(C(=O)CCC2)[C@]12C(=O)N(CC(N)=O)c1ccccc12	5%	·	9%	9%	0%	11%
Cc1nn(C)c2c1c(-c1ccccc1)cc(=O)n2CC(=O)NC(C)C	·	·	·	·	6%[46 µM]	·
O=C(NCC1CCCO1)c1sc2cc(Cl)ccc2c1Cl (stereo unspecified)	4%	14µM*	?	-5%	?	-6%[10 µM]
CCN(CC)S(=O)(=O)c1ccc2c(c1)nc(CCC(=O)O)n2C	19%[9.22 µM]	·	11µM*	11%	-3%[46 µM]	13%[10 µM]
CCN(CC)S(=O)(=O)c1ccc(N2CCOCC2)c(NC(=O)c2ccc(C#N)cc2)c1	11%	·	20µM*	-8%	·	-66%
C/C(=N\NC(=S)NCc1ccccc1)c1ccco1	-2%	·	32µM*	-16%	·	10%[10 µM]
NC(=O)c1sc2nc3c(c(-c4ccco4)c2c1N)CCC3	4.5µM*	-23%	-12%	-5%	3%	?
COc1ccc2c(c1OC)C(=O)N1N=C(c3ccc(O)cc3)CC21 (stereo unspecified)	20%	-24%	-6%	1%	-6%	28%[10 µM]
O=C(CC12CCC(CC1)C2)NCc1ccc2c(c1)OCO2	-4%	16µM*	-10%	i	-6%	25%[1.9 µM]
CC1(C)CC(=O)C(C(N)=NC(=O)c2ccccc2)=C(O)C1	-9%	·	10µM*	-3%	·	-24%
CCCCOc1ccc(C(=O)N2CCCCCC2)cc1	-19%	0.79µM*	?	-3%	-15%	5%[10 µM]
CCn1c(N)c(C(=O)N2CCOCC2)sc1=S	-8%	·	-14%	-4%	?	-21%
O=C(NCc1cccnc1)C(=O)NCC(c1ccco1)N1CCN(c2ccccc2F)CC1 (stereo unspecified)	7%	-11%	11µM*	-9%	?	-2%[10 µM]
O=C(Nc1cccc(F)c1)N1CC[C@@]2(CCCN(S(=O)(=O)c3ccccc3)C2)C1	·	-5%	-3%	·	·	-31%
SMILES	HTT aggregate	HPGD inh	ALDH1A1 inh	JMJD2E inh	Lamin A splicing	HTT cytoprotect
CCOC(=O)c1c(NC(=O)/C=C/C(=O)O)sc(C)c1-c1ccc(F)cc1	28%[9.22 µM]	·	14µM*	-7%	·	-24%[10 µM]
CCCCN(Cc1ccccc1)C(=O)C1CCCN(S(=O)(=O)c2cnc[nH]2)C1 (stereo unspecified)	2%	-6%	14µM*	16%	0%	1%
O=C(c1ccco1)N1CCN(CC(=O)N2c3ccccc3CCc3ccccc32)CC1	-19%	-6%	?	?	-6%	-13%
Cc1[nH][nH]c(=O)c1C(c1ccc(-c2ccc(Cl)c(Cl)c2)o1)c1c(C)[nH][nH]c1=O	-18%	?	10µM*	15%	-10%	-46%
CC1=C(/C=C/C(C)=C/C=C/C(C)=C/CO)C(C)(C)CCC1	-5%	0%	25µM*!	-19%	·	10µM*!
CN(C)CCOC(=O)[C@@H](c1ccccc1)C1(O)CCCC1	1%	-3%	5%[20.9 µM]	1%[25.5 µM]	?	5.6µM*
CC(C)=CCN1CCN(Cc2cnc(C)s2)CC1CCO (stereo unspecified)	7%[9.22 µM]	·	?	?	-10%[46 µM]	-27%[10 µM]
O=C(COC(=O)c1nc(Cl)ccc1Cl)c1ccc(Cl)s1	-11%	-27%	?	?	-2%	17%[10 µM]
c1cc2c(cc1Nc1nc(-c3ccc4c(c3)OCO4)cs1)OCCO2	5%	-17%	18µM*	-9%	-11%	-4%[10 µM]
C=CCOC(=O)C1=C(C)NC(SCC(=O)Nc2ccc(C)c(Cl)c2)=C(C#N)C1c1ccco1 (stereo unspecified)	-3%	?	?	?	-1%	-16%
COc1ccccc1NS(=O)(=O)c1cc(NC(=O)Nc2ccccc2)ccc1N1CCCCC1	?	25µM*	18µM*	?	?	-28%[10 µM]
O=c1[nH]c(=O)c2cc([N+](=O)[O-])cc([N+](=O)[O-])c2[nH]1	-22%	·	7%	-30%	·	-34%
CC1CCC(C(C)C)C(OCC(O)CNC(C)C)C1 (stereo unspecified)	-20%[9.22 µM]	·	·	1%	·	7%[10 µM]
CCN(CC)S(=O)(=O)c1ccc(C(=O)Nc2nnc(NC(=S)Nc3ccccc3)s2)cc1	9%[9.22 µM]	·	·	-1%	·	28%[10 µM]
CC(C)NC(=O)c1ccc(COCC(F)(F)C(F)F)cc1	2%	-20%	3%	-1%	9%	-19%
COC(=O)[C@@]1(Cc2ccc(F)cc2)[C@H]2c3cc(C(=O)N4CCCC4)n(Cc4ccc(C(F)(F)F)nc4)c3C[C@H]2CN1C(=O)c1ccccc1	-11%	-18%	3%	-7%	?	10µM*
COc1ccc(C(=O)N2CCC3(CC2)CN(c2ccccc2)C3)cc1	·	-7%	-16%	·	·	5%
Brc1ccc(/C=N/Nc2ccccc2)cc1	5%	?	-4%	-13%	?	-2%[10 µM]
CCCc1cc(=O)[nH]c(SCc2cccnc2)n1	-4%	20µM*	-4%	5%	-15%	-15%[10 µM]

Screens: PubChem, National Center for Advancing Translational Sciences (NCATS)
